According to PubChem BioAssay AID743279 (National Center for Advancing Translational Sciences (NCATS), 2014):
Among all 360,000 compounds or so, about 17,000 (4.7%) were called active. Another 5% or so got no clear call; they are omitted. Cut-off read from the data, not from the text of the source: active = activity change below about -50%; inconclusive = mostly about -30% to -49%; inactive = weaker than that. Shown is part of a subset that was picked to be rich in actives.

Test: qHTS for Inhibitors of Inflammasome Signaling: IL-1-beta AlphaLISA Primary Screen
Details: THP-1 LPS/ATP IL-1B secretion, 16 h; at 57.5 µM, hits give low values
Summary of the method: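 Secreted IL-1B measured by AlphaLISA bead assay after 16 h compound exposure of THP-1 cells; compounds (final up to 57.5 uM) added 1 h before LPS (250 ng/mL) and ATP (1.25 mM) stimulation; lower signal means less secretion.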
% is set by controls: 0 for no effect and ±100 for the full control effect.

Row | SMILES | activity change
1 | O=C(COc1ccc(Br)cc1F)NC1CCN(Cc2ccccc2)CC1 | -25.9% (inactive)
2 | Cc1cc(C)c(C2C3=C(Nc4c2c(C)nn4-c2ccccn2)c2ccccc2C3=O)c(C)c1 (stereo not given) | -68.9% (active)
3 | COc1ccc(CCNc2nc(-c3cccc(NC(C)=O)c3)cs2)cc1OC | -53.6% (active)
4 | COc1ccc(Cc2nnc(NC(=O)c3cc(OC)c(OC)c(OC)c3)s2)cc1OC | 64.7% (inactive)
5 | Cc1cc(Br)ccc1NC(=O)c1cnc(N2CCN(c3ccccn3)CC2)c2ccccc12 | 1.57% (inactive)
6 | CC1(C)C(=O)CCC2(C)C1=CCC1C2C(=O)CC2(C)C1CCC2(O)C(=O)CO (stereo not given) | 15.3% (inactive)
7 | COC(=O)Cc1ccc(NC(=S)NCc2ccccc2)cc1 | 0.636% (inactive)
8 | COc1cc(OC)cc(C(=O)NCCSCc2ccc(Cl)cc2)c1 | 0.652% (inactive)
9 | COC(=O)c1ccc(CN2C(=O)C(Cc3ccccc3)ON=C2c2ncccc2C)o1 (stereo not given) | 0% (inactive)
10 | CC(=O)c1ccc(S(=O)(=O)N(C)CCCC(=O)N(C)Cc2ccccc2F)cc1 | -0.0792% (inactive)
11 | CC(=O)C[C@@H]1OC[C@H](CO)N1S(=O)(=O)c1ccc(C)cc1 | 5.63% (inactive)
12 | O=C(COC(=O)c1ccc(S(=O)(=O)N2CCCCCC2)cc1)Nc1ccccc1C(F)(F)F | 23% (inactive)
13 | CCN(CC)CCOC(=O)c1ccc(NC(=O)CNC(=O)c2ccccc2)cc1 | 7.44% (inactive)
14 | C[C@H]1CN([C@@H](C)CO)C(=O)CCCn2cc(nn2)CO[C@@H]1CN(C)S(=O)(=O)c1ccc(-c2ccccc2)cc1 | 0% (inactive)
15 | CCCc1nc(SCC(=O)Nc2ccc(S(=O)(=O)N(C)C)cc2)c2ccccc2n1 | -11.4% (inactive)
16 | COc1ccc(NC2CCCN(C(=O)c3ccccc3-c3ncc[nH]3)C2)cc1 (stereo not given) | 20.4% (inactive)
17 | CCN(CC(=O)NC1CCS(=O)(=O)C1)c1nc(-c2cccnc2)nc2ccccc12 (stereo not given) | -2.86% (inactive)
18 | CN(CC(=O)NCCc1ccc(F)cc1)CC(=O)Nc1ccc(F)c(F)c1F | -12.2% (inactive)
19 | O=C(Nc1ccc(OC(F)(F)F)cc1)c1ccc2c(c1)no[n+]2[O-] | -96.1% (active)
20 | CCCCC(=O)N(C)c1c(CC)nc2c(OCc3ccc(Cl)cc3Cl)cccn12 | -54% (active)
21 | O=C(COC(=O)c1ccc[nH]c1=O)Nc1ccc2c(c1)OC(F)(F)O2 | 23.1% (inactive)
22 | CCN(C(=O)CN1CCN(Cc2ccccc2)CC1)c1c(N)n(Cc2ccccc2)c(=O)[nH]c1=O | 27.8% (inactive)
23 | O=C(COC(=O)/C=C/c1ccc(Br)o1)Nc1cccc(S(=O)(=O)N2CCOCC2)c1 | 13.8% (inactive)
24 | CC1(C(=O)NS(=O)(=O)C2CC2)CCCN(C(=O)CSc2ccccc2)C1 (stereo not given) | 10.6% (inactive)
25 | COc1ccc(-c2nn(-c3ccccc3)cc2C(=O)Nc2nccs2)cc1OC | -52.5% (active)
